Molecules are shown by their SMILES. In all, about 1,200 compounds went through this assay and about 480 (40%) were called active. The rule behind the calls is not given here. So high a share suggests a set chosen from earlier hits. The list is a sample of the results. Entries with a potency or affinity are not part of this list.

A short description of this assay: viability loss in human hepatoma cells – cell-based, CellTiter-Glo luminescence, cherry-pick, set 2, cytotoxicity control, dose response (AID 743395). The settings on record: HepG2 viability, CellTiter-Glo ATP luminescence, 72 h; series mostly up to 26 µM. For orientation: Cellular ATP, detected with luciferase, serves as a proxy for viable cell number.
As to `CCOc1ccc(NC(=O)c2ccccc2NC(=O)CNC2CCCC(C)C2C)cc1` (centres undefined), the call was inactive.
Turning to `COc1cc(C(=O)Nc2ccc(C)cc2)c2ccccc2n1`, the molecule was called inactive.
In the case of `COc1ccc(OCC(=O)N/N=C/C=C/c2ccccc2)cc1`, the outcome was inactive.
As for `COc1ccc2[nH]c(C(=O)N/N=C/c3ccc(OC)c(O)c3)cc2c1`, the result was inactive.
With `CC(C)C[C@@H](COCc1ccc(C(F)(F)F)cc1)N1CCN(C(=O)c2ccc(C(F)(F)F)cc2)CCC1=O`, the molecule was classed as inactive.
For `CN(CC(=O)NCCc1ccc(S(N)(=O)=O)cc1)CC(=O)Nc1ccc(Cl)c(C(F)(F)F)c1`, the result was inactive.
Regarding `Nc1c2c(nc3ccccc13)CCCC2`, the molecule was classed as inactive.
Consider `CCOC(=O)C1CCCN(c2nc3ccccc3nc2NS(=O)(=O)c2ccc(C)cc2)C1` (centres undefined), for which the result was inactive.
In the case of `CCOC1=C2CN(S(=O)(=O)c3ccc(C)cc3)CC[C@@H]2N(S(=O)(=O)c2ccc(C)cc2)[C@H](c2ccccc2)C1`, the molecule was called inactive.
`C[C@H]1C[C@H]2[C@@H]3CCC4=CC(=O)C=C[C@]4(C)[C@@]3(F)[C@@H](O)C[C@]2(C)[C@@]1(O)C(=O)CO`: the call was inactive.
As to `Cc1ccc(-c2ccc3c(c2)O[C@H](CN(C)C(=O)Nc2ccc(C(F)(F)F)cc2)[C@@H](C)CN([C@@H](C)CO)S3(=O)=O)cc1`, the call was inactive.
On to `Cc1ccc(-c2ccc3c(c2)O[C@@H](CN(C)C(=O)Nc2ccc(F)cc2)[C@@H](C)CN([C@@H](C)CO)S3(=O)=O)cc1`, for which the molecule was called inactive.
Take `Cc1ccc(-c2ccc3c(c2)O[C@H](CN(C)C(=O)Nc2ccc(F)cc2)[C@@H](C)CN([C@@H](C)CO)S3(=O)=O)cc1`: the molecule was called inactive.
For `C[C@H]1CN([C@@H](C)CO)S(=O)(=O)c2ccc(C3=CCCCC3)cc2O[C@@H]1CN(C)C(=O)Cc1ccncc1` the value was “inactive”; for `C[C@@H]1CN([C@H](C)CO)S(=O)(=O)c2ccc(-c3ccc(C#N)cc3)cc2O[C@H]1CN(C)Cc1cccc(F)c1`, “inactive”.
Take `COc1cccc(S(=O)(=O)N(C)C[C@@H]2Oc3cc(C4=CCCC4)ccc3S(=O)(=O)N([C@@H](C)CO)C[C@H]2C)c1`: the molecule was classed as inactive.
For `Cc1ccc(-c2ccc3c(c2)O[C@@H](CN(C)C(=O)Nc2ccc(F)cc2)[C@@H](C)CN([C@H](C)CO)S3(=O)=O)cc1` the value was “inactive”.
As to `C[C@@H]1CN([C@H](C)CO)S(=O)(=O)c2ccc(-c3ccc(C#N)cc3)cc2O[C@H]1CN(C)Cc1ccccn1`, the result was inactive.
Consider `CC(=O)c1c(C)[nH]c(C(=O)OCc2nnc(-c3ccc([N+](=O)[O-])cc3)o2)c1C`, for which the outcome was inactive.
Take `C[C@@H]1CN([C@H](C)CO)S(=O)(=O)c2ccc(C#CC3CC3)cc2O[C@H]1CN(C)Cc1ccccn1`: the outcome was inactive.
For the molecule `C[C@@H]1CN([C@@H](C)CO)S(=O)(=O)c2ccc(C#Cc3ccc(F)cc3)cc2O[C@H]1CN(C)C(=O)c1ccccn1`, the outcome was inactive.
As for `Cc1ccc(-c2ccc3c(c2)O[C@H](CN(C)C(=O)Nc2ccc(C(F)(F)F)cc2)[C@H](C)CN([C@@H](C)CO)S3(=O)=O)cc1`, the molecule was called inactive.
In the case of `C[C@@H]1CN([C@@H](C)CO)S(=O)(=O)c2ccc(-c3ccc(C#N)cc3)cc2O[C@H]1CN(C)Cc1cccc(F)c1`, the outcome was inactive.
As for `CO[C@@H](CN(C)S(=O)(=O)c1ccc(C)cc1)[C@H](C)CN([C@@H](C)CO)S(=O)(=O)c1cccc(Cl)c1`, the result was inactive.
As for `O=C(Cc1ccccn1)NCC[C@@H]1CC[C@H](NC(=O)Nc2ccc(C(F)(F)F)cc2)[C@@H](CO)O1`, the result was inactive.
`O=C(O)c1ccccc1-c1nc(-c2ccccc2)c(-c2ccccc2)[nH]1`: the result was inactive.
Regarding `O=C(NCc1ccccc1)C(c1ccc(-c2ccccc2)cc1)n1c(=O)c(-c2cc3ccccc3[nH]2)nc2ccccc21` (centres undefined), the call was inactive.
With `COc1cc2c(cc1OC)C(c1cccs1)N(C(=O)c1cccnc1)CC2` (centres undefined), the molecule was classed as inactive.
On to `Cc1cc(C(=O)CN2CCN(CC(=O)Nc3ccc(F)cc3)CC2)c(C)n1C1CC1`, for which the molecule was called inactive.
For `CCOc1ccc(C(=O)NCC(=O)N2CCN(Cc3ccccc3)CC2)cc1`, the molecule was called inactive.
As to `CCCOc1ccc(C(=O)CCCC(=O)c2ccc(OCCC)cc2)cc1`, the molecule was called inactive.
On to `CN1/C(=C\C=C2/SC(=S)N(CC(=O)O)C2=O)C(C)(C)c2ccccc21`, for which the outcome was inactive.
As for `C=CCN(CC=C)C(=S)Nc1ccc(OC)c(OC)c1`, the call was inactive.
For `Cc1ccc(CNC(=O)COC(=O)c2ccc(S(=O)(=O)N(C)C)cc2)cc1` the value was “inactive”; for `CCOc1ccc(C(=O)NNC(=O)CCNC(=O)c2ccc(Br)cc2)cc1OC`, “inactive”; for `Cc1nnc(NC(=O)CSc2nccn2-c2cccc(C)c2C)s1`, “inactive”.
As for `Cc1cc(Br)c(NC(=O)C(C)Sc2nnnn2C)c(Br)c1` (centres undefined), the molecule was called inactive.
Turning to `NS(=O)(=O)c1ccc(NNC(=O)c2ccc(Br)o2)c([N+](=O)[O-])c1`, the call was inactive.
In the case of `CC(C)NC(=O)c1ccc(COc2cccc3ccccc23)o1`, the molecule was called inactive.
For the molecule `Cc1cc(C(=O)NNC(=O)c2ccc(Cl)c(S(N)(=O)=O)c2)c(C)o1`, the outcome was inactive.
For `Cc1ccc(S(=O)(=O)N2CCOCC2)cc1NC(=O)CSc1n[nH]c(N)n1` the value was “inactive”.
Consider `O=C(Nc1ccccc1F)N1C[C@H]2[C@@H](c3ccccc31)[C@@H](CO)N2C(=O)c1ccccn1`, for which the result was inactive.
`COc1ccccc1NS(=O)(=O)c1cc(N=N/C(C(=O)Nc2ccc(Cl)cc2)=C(/C)O)ccc1C`: the result was inactive.
For the molecule `COc1ccccc1NS(=O)(=O)c1cc(C(=O)N2CCCCCC2)ccc1C`, the molecule was classed as inactive.
Take `O=C(NC(=S)Nc1ccc(-c2ccccc2)cc1)c1ccccc1`: the result was inactive.
As for `Cc1ccc(C(=O)NNC(=O)c2ccc(S(=O)(=O)N3CCCCC3)cc2)cc1`, the result was inactive.
Turning to `CNC(=O)C1CC(=O)N(c2ccc(OCC(=O)Nc3ccccc3)cc2)C1` (centres undefined), the molecule was classed as inactive.
For `COc1ccccc1N1CC(C(=O)Nc2ccc(S(=O)(=O)N3CCCC3)cc2)CC1=O` (centres undefined) the value was “inactive”; for `COc1ccc(C2=NOC(C(=O)NCc3ccccc3)C2)cc1` (centres undefined), “inactive”; for `COc1ccc(Cc2nnc(NC(=O)c3ccc(F)cc3)s2)cc1OC`, “inactive”.
As for `COc1ccc2c(c1)c(CC(=O)OCC(=O)O)c(C)n2C(=O)c1ccc(Cl)cc1`, the molecule was classed as inactive.
The value for `Cc1ccc(S(=O)(=O)N2CCN(C(=O)COC(=O)/C=C/c3ccc(Cl)cc3)CC2)c(C)c1` was “inactive”.
`N#Cc1ncn(C2OC(CO)C(O)C2O)c1N` (centres undefined): the outcome was inactive.
For `Cc1cc(Cl)cc(C)c1OCCn1ccnc1`, the molecule was classed as inactive.

The values are drawn from PubChem BioAssay AID743395 (Broad Institute, 2014).
